Outcome and AC50 data for 40 compounds are collected here from PubChem BioAssay (EPA / NIEHS).

The structures appear in SMILES notation. Results filed as inconclusive are left out. Activity calls are given as the source filed them. How the source made its calls: active means hit-call score of the fitted dose curve at least 0.9, where 1 is the maximum; inconclusive means response in the unintended direction; inactive means score below 0.9.

Read-out in this test: ABC Transporter (ABCB1), ABCB1 (gene 5243)
Put plainly: CLD_ABCB1_48hr: CellzDirect (CLD) Gene Expression Assay for ABC Transporter (ABCB1) at 48 hours (AID 2283695).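 On AC50: potency for induction meaning increase of mRNA over DMSO vehicle.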 The procedure: CLD_48hr is a cell-based, multiplexed-readout assay that uses hepatocyte, a human liver primary cell, with measurements taken at 48 hours after chemical dosing in a 96-well plate.CLD_ABCB1_48hr is one of 16 assay component(s) measured or calculated from the CLD_48hr assay. It is designed to make measurements of mRNA induction, a form of inducible reporter, as detected with chemiluminescence signals by Quantitative Nuclease Protection Assay (qNPA) technology.Data from the assay component CLD_ABCB1_48hr was analyzed at the endpoint, CLD_ABCB1_48hr, in the positive analysis fitting direction relative to DMSO as the negative control and baseline of activity. Using a type of inducible reporter, gain-of-signal activity can be used to understand changes in the reporter gene as they relate to the gene ABCB1. Furthermore, this assay endpoint can be referred to as a primary readout. To generalize the intended target to other relatable targets, this assay endpoint is annotated to the transporter intended target family, where subfamily is ABC transporter.
Human hepatocyte cultures were treated daily for two consecutive days with fresh dosing solutions containing appropriate concentrations of the 320 ToxCast chemicals (chemical identities were blinded to CellzDirect and other ToxCast collaborators), vehicle control (0.2% DMSO), and positive control inducers as summarized in Table 1. Due to the large number of treatment groups and chemicals examined, the ToxCast chemicals were divided into two groups (spanning two independent cultures of hepatocytes from separate donor preparations (Hu778: ToxCast plates 1 and 2; Hu776: ToxCast plates 3 and 4). Each preparation of human hepatocyte cultures was treated with respective vehicle control, medium only control, set of six positive controls/reference chemicals for the five hepatic receptor pathways, and a subset of eight of the ToxCast chemicals (indoxacarb, pyrithiobac-sodium, norflurazon, cyhalofop-butyl, methomyl, thiram, acetochlor, and propiconazole). These replicate data, coupled with internal replicates designed within the blinded ToxCast chemical library, provided additional data to evaluate interindividual differences between hepatocyte preparations and their potential impact on chemical profiles.Cell morphology and integrity were evaluated using phase-contrast microscopy as an indicator of hepatocyte cell health (Tyson & Green, 1987). Cultures for each treatment group (i.e., media, vehicle [0.2% DMSO], positive control inducers [multiple concentrations], and the ToxCast chemicals [multiple concentrations]) were observed and cell morphology was assessed relative to vehicle control cultures at each harvest time point (0, 6, 24, or 48 h). […] Images were evaluated at the conclusion of the study to assess changes in cell integrity and account for the effects of chemical exposure on uncharacteristic changes in concentration-dependent gene expression profiles. The results from these determinations of apparent cytotoxicity were annotated (yes/no) alongside the corresponding qNPA data for reference.At the conclusion of each treatment period, hepatocyte cultures (96-well) were washed with 1 volume of HBSS, lysed by addition of 25 ul ArrayPlate lysis buffer (HTG, Tucson, AZ), and 70 ul/well of Denaturation Oil, denatured by incubation at 95C for 10 min, and frozen at approximately -70C until analysis by nuclease protection assay (qNPA) (Roberts et al., 2007). For qNPA analysis, cell lysates were thawed at 50C for approximately 30 min, qNPA probes were added, and samples were incubated at 95C for 10 min to begin the detection process by denaturing the target RNA, dissociating the duplexes and secondary structure hybridization. At the conclusion of the hybridization period, S1 nuclease reagent was added to each sample to digest all nonprotected nucleotides at 50C for 60-90 min. […]
Consider `COP(=O)(NC(C)=O)SC` (stereo not given), for which the compound was classed as inactive. Same read-out and setting: under `S=C1NCCN1` stands “inactive”. On to `O=c1ccc(=O)[nH][nH]1`, for which the outcome was inactive. On the same count and under the same terms, under `CCc1cnc(C2=NC(C)(C(C)C)C(=O)N2)c(C(=O)O)c1` (stereo not given) stands “inactive”; under `C[N+]1(C)CCCCC1`, “inactive”; under `CCCCOC(=O)[C@@H](C)Oc1ccc(Oc2ccc(C#N)cc2F)cc1`, “inactive”. Still for that read-out and setting: under `N#CSCSC#N` stands “inactive”.

For the compound `CC(Oc1cccc(Cl)c1)C(=O)O` (stereo not given), the compound was called inactive. Still for that read-out and setting: under `CNC(=O)ON=C(C)SC` stands “inactive”; under `CSc1nc(NC(C)C)nc(NC(C)C)n1`, “inactive”. Same read-out and setting: under `COc1cccc(C(=O)NN(C(=O)c2cc(C)cc(C)c2)C(C)(C)C)c1C` stands “inactive”; under `CCOP(=O)(NC(C)C)Oc1ccc(SC)c(C)c1` (stereo not given), “inactive”.

Consider `CC1(C(=O)Nc2ccc(O)c(Cl)c2Cl)CCCCC1`, for which the outcome was inactive. Take `CCc1cccc(C)c1N(C(=O)CCl)C(C)COC` (stereo not given): the compound was classed as inactive. Same read-out and setting: under `CCC(CC)Nc1c([N+](=O)[O-])cc(C)c(C)c1[N+](=O)[O-]` stands “inactive”; under `COc1cc(OC)nc(Sc2cccc(Cl)c2C(=O)O)n1`, “inactive”. Still for that read-out and setting: under `FC(F)C(F)(F)OCC(Cn1cncn1)c1ccc(Cl)cc1Cl` (stereo not given) stands “inactive”; under `Cc1nn(-c2cc(NS(C)(=O)=O)c(Cl)cc2Cl)c(=O)n1C(F)F`, “inactive”. `COP(=O)(OC)C(O)C(Cl)(Cl)Cl` (stereo not given): the outcome was inactive. On the same count and under the same terms, under `CCCCN(CC)c1c([N+](=O)[O-])cc(C(F)(F)F)cc1[N+](=O)[O-]` stands “inactive”.

Take `CCCCSP(=O)(SCCCC)SCCCC`: the result was inactive. Regarding `CC(C)N(C(=O)SCC(Cl)=C(Cl)Cl)C(C)C`, the call was inactive. On the same count and under the same terms, under `CSC1=N[C@@](C)(c2ccccc2)C(=O)N1Nc1ccccc1` stands “inactive”. The same measure, in the same setting: under `COP(=O)(OC)OC(Br)C(Cl)(Cl)Br` (stereo not given) stands “inactive”.

Consider `CCOP(=S)(OCC)SCCSCC`, for which the compound was called inactive. Still for that read-out and setting: under `CNC(=O)Oc1cccc2c1OC(C)(C)O2` stands “inactive”; under `CC(COc1ccc(Oc2ccccc2)cc1)Oc1ccccn1` (stereo not given), “inactive”. Still for that read-out and setting: under `C=C(C)[C@H]1Cc2c(ccc3c2O[C@@H]2COc4cc(OC)c(OC)cc4[C@@H]2C3=O)O1` stands “inactive”. As for `CC(=NC#N)N(C)Cc1ccc(Cl)nc1`, the result was inactive.

On to `CC[C@H](C)[C@H]1O[C@]2(C=C[C@@H]1C)C[C@@H]1C[C@@H](C/C=C(\C)[C@@H](O[C@H]3C[C@H](OC)[C@@H](O[C@H]4C[C@H](OC)[C@@H](NC)[C@H](C)O4)[C@H](C)O3)[C@@H](C)/C=C/C=C3\CO[C@@H]4[C@H](O)C(C)=C[C@@H](C(=O)O1)[C@]34O)O2`, for which the compound was called inactive. Still for that read-out and setting: under `CN(C)NC(=O)CCC(=O)O` stands “inactive”. For `O=C(O)c1cc(Oc2ccc(C(F)(F)F)cc2Cl)ccc1[N+](=O)[O-]`, the compound was classed as inactive. Still for that read-out and setting: under `CCOC(=O)COc1cc(-c2nn(C)c(OC(F)F)c2Cl)c(F)cc1Cl` stands “inactive”. Same read-out and setting: under `CNC(=O)ON=C(SC)C(=O)N(C)C` stands “inactive”.

In the case of `C#CC(C)(C)NC(=O)c1cc(Cl)cc(Cl)c1`, the outcome was inactive.

Turning to `CCC(=NOC/C=C/Cl)C1=C(O)CC(C2CCOCC2)CC1=O` (stereo not given), the compound was called inactive. Still for that read-out and setting: under `CC(C)[C@H](C(=O)O[C@H](C#N)c1cccc(Oc2ccccc2)c1)c1ccc(Cl)cc1` stands “inactive”; under `CCc1cccc(CC)c1N(COC)C(=O)CCl`, “inactive”. On the same count and under the same terms, under `CCCOCC(=Nc1ccc(Cl)cc1C(F)(F)F)n1ccnc1` stands “inactive”. As usually defined, the AC50 is the midpoint of the concentration-response curve, whichever way the signal moves. For `COc1ccc(C(=CC(=O)N2CCOCC2)c2ccc(Cl)cc2)cc1OC`, the half-maximal activity concentration (AC50) is 31 µM (active).
